Source: PubChem
BoNT-A LC inh2 – inhibitors of Botulinum neurotoxin A light chain protease; actives 0.17% (n = 360,000); multiplex microsphere protease substrate cleavage, flow cytometry; inhibition, % at 10 µM; further: plate controls were buffer without enzyme for full effect and enzyme alone for no effect
3CLpro inhibitor – SARS-CoV 3CLpro protease inhibition; P0C6X7; inhibition, % at 6 µM; actives 0.14% (n = 290,000); recombinant SARS-CoV 3CLpro, quenched FRET peptide cleavage; in the data active means inhibition above about 12%
Anthrax LF prot – inhibitors of Bacillus anthracis lethal factor protease; P15917; multiplex microsphere protease cleavage assay, LF; inhibition, % at 10 µM; actives 0.12% (n = 360,000); further: plate controls were buffer without enzyme for full effect and enzyme alone for no effect
Autofluor counter – flagged as autofluorescent in microsphere protease counterscreen | compound autofluorescence counterscreen, microsphere flow cytometry; stronger effect = higher value | fluorescence intensity (concentration not given with the values) | actives 3.1% (n = 360,000); in the data active means fluorescence intensity above about 16000; inconclusive means no clear call, values can overlap the other calls
BoNT F protease – blocks Botulinum neurotoxin F light chain protease. Multiplex microsphere protease cleavage assay, flow cytometry. inhibition, % at 10 µM. actives 0.22% (n = 360,000). AID 588497; in the data active means inhibition above about 35%, passing the limit was not always enough; inconclusive means no clear call, values can overlap the other calls; further: plate controls were buffer without enzyme for full effect and enzyme alone for no effect
Starred values were filed as active, the others as inactive; ? = inconclusive; nt = no result given. Hits are enriched below; roughly 3.5% of the tested compounds scored in any of these assays. Unless noted, no stated cut-off is given here; in the data, active means inhibition above about 30%; inconclusive means no clear call, values can overlap the other calls; inactive means below that.

SMILES | BoNT-A LC inh2 | 3CLpro inhibitor | Anthrax LF prot | Autofluor counter | BoNT F protease
CCOC(=O)c1ccc(NC(=O)Nc2ccc(S(N)(=O)=O)cc2)cc1 | -5 | -2 | 0 | 24361* | -8
CCC1CCCCN1Cc1ccc(CNS(=O)(=O)c2ccc3c(c2)oc(=O)n3C)o1 (configuration not stated) | -6 | -4 | -2 | 22053* | -10
COc1ccc(N2CCc3c(C)nc4c(OC)cccc4c32)cc1 | 0 | -5 | 0 | 4379 | -1
COc1cccc(OCCn2ccnc2)c1 | 0 | -4 | -3 | 23533* | 0
CNc1cc(C(F)(F)F)nc(-c2ccccn2)n1 | ? | 0 | 0 | 19306* | 3
COc1cc(C(=O)OCC(C)=O)ccc1OCc1c(C)noc1C | 0 | 2 | -3 | 4002 | 2
COCCNS(=O)(=O)c1ccc(F)c(OC)c1 | 0 | 5 | -3 | 10708 | -2
c1ccc(-c2cnc(-c3ccccc3)nc2)cc1 | ? | 3 | 5 | 7478 | 12
CCOc1ccc(N2C(=O)CC(N(CCc3ccc(OC)c(OC)c3)C(=O)/C=C/C(=O)O)C2=O)cc1 (configuration not stated) | -1 | 0 | -4 | 5105 | 4
COc1ccccc1OCC(=O)N1CCCCCCC1 | -2 | -2 | 1 | 3879 | ?
COC(=O)Cc1cc(=O)[nH]c(/N=C(\N)Nc2ccccc2)n1 | 4 | -1 | -1 | 21352* | 6
CCOC(=O)c1c[nH]c2c([N+](=O)[O-])cc(OC)cc2c1=O | 0 | nt | -19 | 4410 | -12
CCCCN1C(=O)/C(=C2\SC(N3CCCCC3)=NC2=O)c2ccccc21 | ? | 5 | -6 | 23186* | -3
CCCC(=O)Nc1nnc(Cc2ccccc2)s1 | -2 | -4 | -3 | 24700* | -1
CC1CN(Cc2ccccc2)c2nc3c(c(=O)n(C)c(=O)n3C)n2C1 (configuration not stated) | ? | 5 | 0 | 20687* | -1
O=C(O)C1CC=CCC1C(=O)NCc1ccccc1 (configuration not stated) | -1 | 2 | -2 | 22945* | 1
CN(C)C(CNC(=O)c1ccc(NS(=O)(=O)c2ccc3[nH]c(=O)[nH]c3c2)cc1)c1ccccc1 (configuration not stated) | -3 | nt | 0 | 6733 | -11
Cc1cccc(OCCC(=O)NCC(c2ccccc2)N(C)C)c1 (configuration not stated) | -2 | -2 | -1 | 25146* | 1
CCCN(CCC)CCNS(=O)(=O)c1ccc2c(c1)oc(=O)n2C | ? | 6 | -2 | 22046* | -1
CCN(CC)CCNC(=O)/C(=N\O)c1ccccn1 | 0 | 4 | -5 | 3970 | -3
O=c1oc2ccccc2c(O)c1/C=N/c1ccccn1 | 0 | 6 | 4 | 3086 | -1
C=CCn1cc(C(=O)NCCOC)c(=O)c2cc(S(=O)(=O)N(CC)CC)ccc21 | 0 | -5 | -4 | 16280* | 0
Oc1ccc(-c2nc3cnccn3c2Nc2ccc3c(c2)OCCO3)cc1 | -1 | -7 | 1 | 5814 | -8
CC(=O)c1ccc(S(=O)(=O)N(CCCO)Cc2cc3cc4c(cc3[nH]c2=O)OCCO4)cc1 | 0 | 2 | 2 | 2975 | 4
Cc1ccc(N2C(=O)CSC2c2c(F)cccc2Cl)cc1 (configuration not stated) | ? | 4 | -11 | 17035* | 13
SMILES | BoNT-A LC inh2 | 3CLpro inhibitor | Anthrax LF prot | Autofluor counter | BoNT F protease
O=C(Cc1ccccc1)N/N=C/c1ccc([N+](=O)[O-])s1 | 0 | 0 | -4 | 3140 | 1
CS(=O)(=O)NCCSCc1c(F)cccc1Cl | 0 | -6 | 1 | 2553 | -2
N=c1sccn1Cc1ccc(Cl)cc1Cl | 0 | -6 | 1 | 10484 | 1
O=C1C=C(NCc2ccccc2)C2(CCCCC2)O1 | 3 | 1 | 1 | 22250* | 4
O=C(O)C(Cc1c[nH]c2ccccc12)N1CCS(=O)(=O)CC1 (configuration not stated) | 0 | 2 | -7 | 4299 | 6
O=C(Nc1ccc(OCc2ccccc2)cc1)c1cccs1 | 2 | -5 | 4 | 2901 | ?
Cc1ccc2c(c1)C(c1ccc(N3CCOCC3)cc1)=NNC(c1cccs1)=N2 | 0 | -4 | -2 | 20609* | 1
CCOC(=O)C1CCN(c2c(NCc3ccc(C(=O)NCCOC)cc3)c(=O)c2=O)CC1 | 0 | -5 | 3 | 4278 | 15
COCCCNC(=O)c1cccn2c(=O)c3cc4ccccc4cc3nc12 | ? | -11 | 8 | 24282* | 3
Cc1cccc(N2C(=O)CC(n3ccnc3)C2=O)c1C (configuration not stated) | 0 | -1 | -7 | 4034 | -8
